High-throughput results from PubChem BioAssay.
PPARg SRC-3 ag: PPARgamma agonists recruiting SRC-3 coactivator, primary screen, biochemical | biochemical PPARgamma/SRC-3 coactivator recruitment assay | Peroxisome proliferator-activated receptor gamma (Homo sapiens), P37231 | activation, % at 8 µM | 200,000 compounds, 0.26% hits | AID 731, 2007; in the data active means activation above about 23%;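 further: 0% = DMSO and 100% = reference agonist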
Target sequence (P37231 whole entry, looked up): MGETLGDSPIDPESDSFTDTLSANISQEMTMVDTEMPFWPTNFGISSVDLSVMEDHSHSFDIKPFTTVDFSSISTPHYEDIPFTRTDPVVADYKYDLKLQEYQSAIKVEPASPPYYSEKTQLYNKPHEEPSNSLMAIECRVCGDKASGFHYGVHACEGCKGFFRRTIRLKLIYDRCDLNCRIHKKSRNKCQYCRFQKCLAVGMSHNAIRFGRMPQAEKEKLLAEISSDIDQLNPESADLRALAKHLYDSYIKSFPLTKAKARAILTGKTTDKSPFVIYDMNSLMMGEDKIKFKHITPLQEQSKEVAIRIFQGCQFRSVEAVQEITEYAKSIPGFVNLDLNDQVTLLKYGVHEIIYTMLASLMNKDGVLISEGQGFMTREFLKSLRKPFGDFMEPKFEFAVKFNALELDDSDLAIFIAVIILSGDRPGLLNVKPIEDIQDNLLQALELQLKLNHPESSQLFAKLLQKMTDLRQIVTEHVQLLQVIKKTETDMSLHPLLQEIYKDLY
PPARg SRC2 recr: agonists of PPARg-SRC-2 recruitment, primary screen, biochemical, HTS. activation, % at 8 µM. 200,000 compounds, 0.34% hits. PPARgamma LBD-SRC-2 recruitment. AID 1032, 2008. Peroxisome proliferator-activated receptor gamma (Homo sapiens), P37231; in the data active means activation above about 22%;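 further: 0% = vehicle and 100% = reference agonist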
TR-FRET SRC-2 ct: TR-FRET signal artefacts, primary screen, artefact control for PPARgamma SRC-2 agonist project, biochemical; TR-FRET artefact counter-screen; active compounds read high; TR-FRET ratio at 8 µM; 200,000 compounds, 0.4% hits; AID 1049, 2008
SRC1 TRFRET art: TR-FRET detection interference compounds, primary screen, artefact control for PPARgamma SRC-1 recruitment agonists, biochemical, TR-FRET emission ratio; TR-FRET detection artefact counter-screen; active compounds read high; TR-FRET ratio at 8 µM; 99,000 compounds, 0.34% hits; in the data active means TR-FRET ratio above about 2300
PPARg SRC1 recr: PPARgamma agonists recruiting SRC-1 coactivator, primary screen, biochemical | Peroxisome proliferator-activated receptor gamma (Homo sapiens), P37231 | PPARgamma-SRC-1 coactivator recruitment biochemical assay | activation, % at 8 µM | 200,000 compounds, 0.41% hits | AID 631, 2007; in the data active means activation above about 19%;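 further: 0% = DMSO and 100% = reference agonist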
SRC3 TRFRET art: TR-FRET detection interference compounds, artefact control for PPARgamma SRC-3 recruitment agonists, biochemical, TR-FRET ratio; TR-FRET artefact counter-screen, PPARgamma/SRC-3 format; active compounds read high; TR-FRET ratio at 8 µM; 99,000 compounds, 0.39% hits; AID 1048, 2008
* = called active by the depositor; / = not tested or not shown. A selection: hits, their analogues and other compounds. The true share with any hit is near 0.84%. Unless noted, no stated cut-off is given here; in the data, active means TR-FRET ratio above about 2000; inactive means the rest.

SMILES | PPARg SRC-3 ag | PPARg SRC2 recr | TR-FRET SRC-2 ct | SRC1 TRFRET art | PPARg SRC1 recr | SRC3 TRFRET art
CCO[C@@H]1OC(C(=O)N2CCN(Cc3ccc4c(c3)OCO4)CC2)=C[C@H](c2csc3ccccc23)[C@H]1CCCO | 6 | 23* | 1593 | 2146 | 9 | 1578
O=c1oc2cc(Cl)ccc2n1CSc1nc2ccccc2s1 | 0 | 7 | 1446 | / | -3 | /
COc1ccc(OC)c(NC(=O)CSc2nnc(N)s2)c1 | 7 | 23* | 1802 | / | 8 | /
Cc1cc(C)cc(N2C(=O)CSC2c2cccs2)c1 (configuration not stated) | 0 | 11 | 1989* | 1726 | 7 | 1827
CCCc1ccccc1OCCNC(=O)c1cc(=O)n(C)c(=O)n1C | -1 | 10 | 1561 | 1940 | 9 | 1591
Cn1c(=O)c2c(ncn2CCNC2=NCCCCC2)n(C)c1=O | -1 | 38* | 1522 | 1841 | -1 | 1640
CC(C)OC(=O)CSc1nc2cc3c(cc2cc1C#N)OCO3 | 5 | 3 | 1557 | / | 54* | /
COc1ccc(C2=NN(C(C#N)c3ccc(OC)cc3)C(c3ccccc3)C2)cc1 (configuration not stated) | 0 | 0 | 1306 | 1609 | 7 | 1540
O=c1c2cccnc2[nH]c(=S)n1Cc1ccccc1 | 2 | 3 | 1514 | 1836 | 1 | 1522
Brc1ccc2nc(-c3c[nH]c4ccccc34)cn2c1 | 8 | 7 | 1999* | 2053 | 9 | 1691
O=C(Nc1ccc2c(c1)OCCO2)c1cc2sccc2n1Cc1ccccc1 | 2 | 7 | 1989* | / | 4 | /
CNC(=S)N1N=C(c2ccc(C)cc2)CC1c1ccc(OC)c(OC)c1 (configuration not stated) | 1 | -1 | 1450 | 1680 | 0 | 1440
COc1cccc(-c2cc(C(F)(F)F)n3nc(C(=O)N4CCCCC4c4cccnc4)cc3n2)c1 (configuration not stated) | -1 | -6 | 1580 | 1939 | -4 | 1371
CC(C)C(C)(C#N)NC(=O)CSc1nnc(-c2ccncc2)n1Cc1ccccc1 (configuration not stated) | 8 | 11 | 1578 | / | 7 | /
O=C1COc2ccc(C(=O)CSc3nnc(Cc4cccs4)n3-c3ccc(Cl)cc3)cc2N1 | -4 | 12 | 1540 | / | 5 | /
N#Cc1c(NC(=O)c2ccccc2Cl)n(Cc2ccccc2)c2nc3ccccc3nc12 | 62* | 13 | 1663 | 1811 | 21* | 1498
Cc1cc(OCC(=O)Nc2ccc3oc(-c4ccncc4)nc3c2)ccc1Cl | 1 | 9 | 1643 | / | 42* | /
CCC(=O)NC(=S)Nc1ccc(NC(=S)NC(=O)c2ccccc2)cc1 | 3 | 3 | 1582 | 2679* | 24* | 1626
COc1ccccc1-c1cc(N)n[nH]1 | 9 | -8 | 1458 | / | 7 | /
CCC(C)NC(=O)Cc1c(OC)ccc2cc(Br)ccc12 (configuration not stated) | 8 | 14 | 2014* | 2168 | 19 | 1936
Cc1ccc[n+](C2C(c3ccc([N+](=O)[O-])cc3)C(C#N)=C([S-])NC2(O)C2CC2)c1 (configuration not stated) | 1 | 4 | 1527 | 1755 | 6 | 1454
COc1cc(C2C(C(=O)c3ccc(C)o3)=C(O)C(=O)N2c2cc(C)on2)ccc1O (configuration not stated) | 3 | 5 | 1751 | / | 8 | /
O=C(Nc1nc2ccccc2c(=O)[nH]1)c1ccccc1SCc1ccccc1 | 2 | 3 | 1370 | 1612 | 1 | 2104*
S=C(NC1CCCC1)N1CCN(C/C=C/c2ccccc2)CC1 | 2 | -3 | 1505 | 1739 | -5 | 1345
S=c1nc(SCc2ccccc2)[nH]c2ccccc12 | 15 | 21 | 2041* | 2318* | -2 | 2007
SMILES | PPARg SRC-3 ag | PPARg SRC2 recr | TR-FRET SRC-2 ct | SRC1 TRFRET art | PPARg SRC1 recr | SRC3 TRFRET art
CC(C)C(C)(C#N)NC(=O)CSc1nc2scc(-c3ccc(F)cc3)c2c(=O)n1Cc1ccccc1 (configuration not stated) | 6 | -5 | 2522* | 2769* | 1 | 2793*
C=CCNc1cc(N2CCCC2)ccc1[N+](=O)[O-] | 5 | 5 | 1472 | 1929 | -7 | 1601
COc1ccc(/C(N)=N/OC(=O)CN(C)S(=O)(=O)c2ccc(C)cc2)cc1 | 5 | 4 | 1857 | 1999 | 22* | 1722
Cc1ccc(-c2nnc(NCc3nc4ccccc4[nH]3)c3ccccc23)cc1S(=O)(=O)N1CCCCC1 | 0 | 5 | 1948 | 2094 | 5 | 2547*
CSc1nc2sccc2c(=O)[nH]1 | 1 | -2 | 1538 | 1900 | -3 | 1619
COC(=O)C(CCSC)NC(=O)c1cc2c(n(-c3ccccc3)c1=O)CC(C)(C)CC2=O (configuration not stated) | 5 | 7 | 1601 | 1980 | 5 | 1682
O=C(CSc1nc2ccccc2c(=O)n1-c1ccc(F)cc1)Nc1cc(S(=O)(=O)N2CCOCC2)ccc1Cl | 4 | 4 | 2011* | 2193 | -1 | 2000
O=C(C1CCCO1)N1CCN(C(=S)Nc2ccccc2F)CC1 (configuration not stated) | 3 | 5 | 1446 | 1903 | 4 | 1739
COc1ccccc1Nc1nc(C)cc(=O)[nH]1 | 6 | -5 | 1643 | / | 7 | /
Cc1c(Cl)sn(-c2ccc(Cl)cc2)c1=O | 4 | 0 | 1317 | 1707 | -6 | 1367
COc1ccc(N2CCN(C(CNC(=O)C(=O)NCCc3c[nH]c4ccccc34)c3ccco3)CC2)cc1 (configuration not stated) | 0 | -3 | 1471 | 1883 | 1 | 1619
Cc1ccc(-c2nnc(SCC(=O)Nc3cccc(C(=O)N4CCOCC4)c3)n2C)cc1 | -5 | -7 | 1462 | 1555 | -1 | 1420
O=C(CSc1ccc2ccccc2c1Br)Nc1cccc(S(=O)(=O)NC2=NCCCCC2)c1 | 10 | 13 | 1866 | 1973 | 6 | 2200*
Cc1nnc(SCc2nnc(-c3cccs3)o2)s1 | 4 | 10 | 1779 | 1949 | 7 | 1454
CCCOc1ccc(-c2nnn(CC(=O)c3c[nH]c4ccccc34)n2)cc1 | 0 | 10 | 1521 | / | 10 | /
COc1ccc(OC)c(C(=O)COC(=O)c2cc(C)oc2C)c1 | -3 | -2 | 1514 | / | 2 | /
CCc1nnc(NC(=O)CSc2ncnc3c2oc2ccccc23)s1 | 5 | 11 | 1593 | / | 86* | /
CCC1CCCCN1C(=O)CSc1nnc(-c2ccc(OC)cc2)o1 (configuration not stated) | 15 | 5 | 1364 | / | -2 | /
CCn1c(SCC(=O)O)nnc1C1CCCCC1 | 29* | 4 | 1346 | / | 2 | /
CC(NC(=O)COc1ccccc1)C(c1ccccc1)N1CCN(C)CC1 (configuration not stated) | 1 | 7 | 1583 | 2331* | 9 | 1665
CCN(CC)S(=O)(=O)c1ccc(-n2c(=O)c(C(C)C)c(C)n2C)cc1 | 1 | 1 | 1623 | 1705 | -6 | 1703
Cc1ccccc1NC(=S)N(CCN1CCCCC1)Cc1ccco1 | 3 | 4 | 2001* | 2157 | 5 | 1622
COC(=O)CSc1nc2cc3c(cc2cc1C#N)OCO3 | 18 | 3 | 1413 | / | 81* | /
